# PubChem BioAssay (EPA / NIEHS)
# Results filed as inconclusive are left out. The source made the active and inactive calls. Rule for the calls, unless noted: active = hit-call score of the fitted dose curve at least 0.9, where 1 is the maximum; inconclusive = response in the unintended direction; inactive = score below 0.9.
# Legend:
# [1] = ATG_GRE_CIS: Attagene CIS-FACTORIAL HepG2 Assay for human Glucocorticoid Response Elements (GRE) (AID 2282947; active = hit-call score of the fitted dose curve at least 0.9, where 1 is the maximum; inactive = score below 0.9); settings: HepG2 GRE cis-reporter, Attagene multiplex mRNA; actives raise or lower the signal
# Summary of the method: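 HepG2 cells transiently transfected with multiple cis-promoter reporter units measure endogenous TF activity; 24 h compound exposure. Reporter mRNA quantified by RT-PCR, FAM labelling, HpaI digestion and capillary electrophoresis; bidirectional fit vs DMSO baseline.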
# [2] = target: Hypoxia-inducible factor 1-alpha (Homo sapiens) (UniProt Q16665); experiment: ATG_HIF1a_CIS: Attagene CIS-FACTORIAL HepG2 Assay for human Hypoxia Inducible Factor 1 (HIF1A) (AID 2282951; active = hit-call score of the fitted dose curve at least 0.9, where 1 is the maximum; inactive = score below 0.9); settings: HepG2 Attagene cis-factorial HIF1a reporter transcription; actives raise or lower the signal
# Summary of the method: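 HepG2 cells transiently transfected with multiple cis-regulated reporter transcription units measure endogenous transcription factor activity. After 24 h exposure, reporter mRNA is quantified by RT-PCR with 6-FAM labelling, HpaI digestion and capillary electrophoresis. Bidirectional fitting against DMSO.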
# [3] = target: Heat shock factor protein 1 (Homo sapiens) (UniProt Q00613); experiment: ATG_HSE_CIS: Attagene CIS-FACTORIAL HepG2 Assay for human Heat Shock Transcription Factor 1 (HSE) (AID 2282953; active = hit-call score of the fitted dose curve at least 0.9, where 1 is the maximum; inactive = score below 0.9); settings: HepG2 HSE cis-reporter, Attagene RNA transcription; actives raise or lower the signal
# Summary of the method: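 HepG2, transient MRTU transfection, cis-promoter reporters (endogenous TF activity). 24 h compound. RNA → oligo(dT) RT → PCR → 6-FAM primer extension → HpaI cut → CE. Bidirectional fit vs DMSO.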
# [4] = target: Paired box protein Pax-6 (Homo sapiens) (UniProt P26367); experiment: ATG_Pax6_CIS: Attagene CIS-FACTORIAL HepG2 Assay for human Paired Box 6 (PAX6) (AID 2282956; active = hit-call score of the fitted dose curve at least 0.9, where 1 is the maximum; inactive = score below 0.9); settings: HepG2 CIS-FACTORIAL PAX6 reporter transcription, RNA readout; actives raise or lower the signal
# Summary of the method: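 After twenty-four hours of chemical exposure, transfected HepG2 cells are harvested for RNA. Cis-promoter reporter transcripts are amplified, fluorescently labelled and sized by capillary electrophoresis, with gain and loss of signal scored against DMSO.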
# [5] = target: Signal transducer and activator of transcription 3 (Homo sapiens) (UniProt P40763); experiment: ATG_STAT3_CIS: Attagene CIS-FACTORIAL HepG2 Assay for human Signal Transducer and Activator of Transcription 3 (STAT3) (AID 2282963; active = hit-call score of the fitted dose curve at least 0.9, where 1 is the maximum; inactive = score below 0.9); settings: HepG2, Attagene cis-factorial STAT3 reporter transcription; actives raise or lower the signal
# Summary of the method: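 HepG2 cells transiently transfected with cis-element-driven multiple reporter transcription units; after 24 h chemical exposure, reporter mRNA measured by RT-PCR, 6-FAM primer-extension labelling, HpaI digestion and capillary electrophoresis. Bidirectional fitting versus DMSO baseline.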
# [6] = ATG_M_19_TRANS: Attagene TRANS-FACTORIAL HepG2 Assay for M19 Transcription Factor (Internal Marker) (AID 2282974); settings: HepG2 Attagene TRANS-FACTORIAL M19 internal marker reporter
# Summary of the method: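 HepG2 transiently transfected with GAL4-UAS multiplex reporter constructs, exposed 24 h; reporter RNA quantified by RT-PCR, 6-FAM labeling, HpaI digestion and capillary electrophoresis; internal background marker fitted upward versus DMSO.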
# [7] = target: Hepatocyte nuclear factor 4-alpha (Homo sapiens) (UniProt P41235); experiment: ATG_HNF4a_TRANS: Attagene TRANS-FACTORIAL HepG2 Assay for human Hepatocyte Nuclear Factor 4 alpha (HNF4a) (AID 2282982); settings: HepG2 HNF4a transactivation reporter, mRNA readout
# Summary of the method: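 HepG2 cells transiently transfected with multiplexed GAL4-UAS reporter units responsive to chimeric NR-GAL4 proteins; compound exposure 24 h. Reporter mRNA quantified by RT-PCR, 6-FAM labelling, HpaI digestion and capillary electrophoresis; gain of signal versus DMSO baseline.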
# [8] = ATG_M_32_TRANS: Attagene TRANS-FACTORIAL HepG2 Assay for M32 Transcription Factor (Internal Marker) (AID 2282984); settings: HepG2 Attagene TRANS M32 internal marker reporter;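 note: transcript level of a background control reporter unit measured by RT-PCR and capillary electrophoresis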
# Summary of the method: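 HepG2 cells transiently transfected with multiple GAL4-UAS reporter transcription units, dosed for 24 hours; reporter mRNA quantified by RT-PCR, 6-FAM primer extension, HpaI digestion and capillary electrophoresis. Gain-of-signal fitted versus DMSO baseline; internal background-control marker.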
# [9] = target: Myc proto-oncogene protein (Homo sapiens) (UniProt P01106); experiment: ATG_Myc_CIS: Attagene CIS-FACTORIAL HepG2 Assay for human Myelocytomatosis (Myc) Proto-Oncogene Transcription Factor (AID 2282990; active = hit-call score of the fitted dose curve at least 0.9, where 1 is the maximum; inactive = score below 0.9); settings: HepG2, Attagene cis-reporter transcription factor activity; actives raise or lower the signal
# Summary of the method: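 HepG2 cells transiently transfected with multiple cis-promoter-driven reporter transcription units, so endogenous TF activity is read. After 24 h compound exposure, reporter mRNA was quantified by RT-PCR, 6-FAM labelling, HpaI digestion and capillary electrophoresis; bidirectional fit versus DMSO.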
# [10] = target: Cellular tumor antigen p53 (Homo sapiens) (UniProt P04637); experiment: ATG_p53_CIS: Attagene CIS-FACTORIAL HepG2 Assay for human p53 Transcription Factor (AID 2282994; active = hit-call score of the fitted dose curve at least 0.9, where 1 is the maximum; inactive = score below 0.9); settings: HepG2 p53 cis-element reporter, Attagene mRNA; actives raise or lower the signal
# Summary of the method: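 Using HepG2 hepatoma cells carrying cis-acting multiplexed reporters, mRNA induction is detected after a 24 h exposure. Gain- and loss-of-signal responses are fitted relative to DMSO-treated cells.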
# [11] = target: human Peroxisome Proliferator-activated Receptor alpha (PPARa), PPARA (gene 5465) (UniProt Q07869); experiment: ATG_PPARa_TRANS: Attagene TRANS-FACTORIAL HepG2 Assay for human Peroxisome Proliferator-activated Receptor alpha (PPARa) (AID 2283001)
# Summary of the method: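 HepG2 cells transiently transfected with multiplexed GAL4-UAS reporter units and chimeric NR-Gal4 constructs were dosed for 24 h. Reporter mRNA was measured by RT-PCR with fluorescent labelling and capillary electrophoresis; gain of signal fitted against DMSO.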
# [12] = TOX21_p53_BLA_p2_viability: Viability Assessment in the Tox21 HCT-116 p53 Agonism Beta-lactamase Assay, Phase 2 (AID 2283591);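 note: compound exposure lasted 16 h at 37 °C; actives lower the ATP signal meaning cytotoxicity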
# Summary of the method: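 HCT-116 p53-bla cells (4000/well) rested 5 h at 37C, then received compounds in DMSO (217-fold dilution) for 16 h at 37C, 5% CO2. After the CCF4 read, CellTiter-Glo was added; ATP luminescence was read after 30 min at room temperature.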
# [13] = target: Cellular tumor antigen p53 (Homo sapiens) (UniProt P04637); experiment: TOX21_p53_BLA_p2_ratio: Tox21 HCT-116 p53 Agonism Beta-lactamase Assay, Ratio, Phase 2 (AID 2283592)
# Summary of the method: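 In this cell-based reporter format, HCT116 cells were dosed with chemicals delivered from DMSO by 217-fold dilution and incubated 16 h at 37C. Emission at 460 and 530 nm after 2 h CCF4-AM loading provided the ratio, fitted upward versus DMSO.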
# [14] = target: Cellular tumor antigen p53 (Homo sapiens) (UniProt P04637); experiment: TOX21_p53_BLA_p3_ratio: Tox21 HCT-116 p53 Agonism Beta-lactamase Assay, Ratio, Phase 3 (AID 2283596)
# Summary of the method: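 HCT116 p53-bla cells (4000/well) given compound in DMSO (217-fold dilution) after 5 h, incubated 16 h at 37C. CCF4-AM substrate 2 h at room temperature; 460/530 nm emission ratio, gain fitted against DMSO.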
# [15] = target: Cellular tumor antigen p53 (Homo sapiens) (UniProt P04637); experiment: TOX21_p53_BLA_p5_ratio: Tox21 HCT-116 p53 Agonism Beta-lactamase Assay, Ratio, Phase 5 (AID 2283599)
# Summary of the method: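 HCT-116 cells carrying a p53-inducible beta-lactamase reporter were seeded at 4000 cells/well and dosed after 5 h with compound in DMSO (217-fold dilution). After 16 h at 37C, CCF4-AM substrate was added for 2 h, and the 460/530 nm emission ratio was scored as gain-of-signal versus DMSO.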
# [16] = TOX21_p53_BLA_p5_viability: Viability Assessment in the Tox21 HCT-116 p53 Agonism Beta-lactamase Assay, Phase 5 (AID 2283600)
# Summary of the method: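 Compounds, pinned from DMSO at 217-fold dilution, were left on the cells for 16 h. The viability endpoint was ATP content measured by CellTiter-Glo luminescence, where falling signal reflects cytotoxicity.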
# [17] = target: Cellular tumor antigen p53 (Homo sapiens) (UniProt P04637); experiment: TOX21_p53_BLA_p4_ratio: Tox21 HCT-116 p53 Agonism Beta-lactamase Assay, Ratio, Phase 4 (AID 2283601)
# Summary of the method: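 HCT116 cells carrying an inducible beta-lactamase reporter were plated at 4000 cells/well, rested 5 h, then exposed to compounds in DMSO (217-fold dilution) for 16 h at 37C. CCF4-AM substrate was loaded 2 h at room temperature; 460/530 nm emission ratio scored gain-of-signal versus DMSO.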
# [18] = ATG_RORE_CIS: Attagene CIS-FACTORIAL HepG2 Assay for human RAR-related Orphan Receptor Element (RORE) (AID 2282959; active = hit-call score of the fitted dose curve at least 0.9, where 1 is the maximum; inactive = score below 0.9); settings: HepG2 Attagene cis-factorial RORE reporter, mRNA; actives raise or lower the signal
# Summary of the method: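 HepG2 cells carrying transiently transfected cis-regulated reporter units; RORE-driven reporter mRNA quantified 24 h post-dosing by RT-PCR, 6-FAM primer extension, HpaI digestion and capillary electrophoresis. Bidirectional fit versus DMSO.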
# [19] = ATG_NRF2_ARE_CIS: Attagene CIS-FACTORIAL HepG2 Assay for human Nuclear Factor Erythroid 2 Related Factor 2 (NFR2) response to Antioxidant Response Elements (ARE) (AID 2282992; active = hit-call score of the fitted dose curve at least 0.9, where 1 is the maximum; inactive = score below 0.9;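 for AC50: reporter mRNA level measured by RT-PCR and capillary electrophoresis fluorescence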); settings: HepG2 Attagene ARE/NRF2 reporter, transcription factor activity; actives raise or lower the signal
# Summary of the method: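 Cis-factorial assay: transfected HepG2 reporter library, 24 h dosing, mRNA readout via RT-PCR/CE; DMSO-referenced bidirectional analysis.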
# [20] = target: Hepatocyte nuclear factor 3-beta (Homo sapiens) (UniProt Q9Y261); experiment: ATG_FoxA2_CIS: Attagene CIS-FACTORIAL HepG2 Assay for human Forkhead box A2 (FOXA2) (AID 2282942; active = hit-call score of the fitted dose curve at least 0.9, where 1 is the maximum; inactive = score below 0.9); settings: HepG2 cis-reporter transcription factor activity, 24 h; actives raise or lower the signal
# Summary of the method: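 HepG2 transiently transfected with a multiplexed cis-promoter reporter library read endogenous FOXA2 activity. After 24 h compound exposure, reporter mRNA was quantified by RT-PCR, HpaI digestion and capillary electrophoresis. Bidirectional fit against DMSO.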
# Sequence of Paired box protein Pax-6 (Homo sapiens) (P26367 whole entry, looked up): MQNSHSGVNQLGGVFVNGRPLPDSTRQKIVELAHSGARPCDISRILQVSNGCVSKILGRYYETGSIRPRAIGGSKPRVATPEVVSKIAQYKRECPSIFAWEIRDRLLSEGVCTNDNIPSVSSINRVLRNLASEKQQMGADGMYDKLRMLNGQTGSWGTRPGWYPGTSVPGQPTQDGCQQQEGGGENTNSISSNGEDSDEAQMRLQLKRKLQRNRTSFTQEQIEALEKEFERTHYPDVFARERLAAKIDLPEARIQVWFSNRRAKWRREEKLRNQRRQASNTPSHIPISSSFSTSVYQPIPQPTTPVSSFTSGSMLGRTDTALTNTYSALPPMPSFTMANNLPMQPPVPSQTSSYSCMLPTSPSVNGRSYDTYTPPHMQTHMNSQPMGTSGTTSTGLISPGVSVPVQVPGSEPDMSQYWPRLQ
# Sequence of Hepatocyte nuclear factor 4-alpha (Homo sapiens) (P41235 whole entry, looked up, the tested form may be a part): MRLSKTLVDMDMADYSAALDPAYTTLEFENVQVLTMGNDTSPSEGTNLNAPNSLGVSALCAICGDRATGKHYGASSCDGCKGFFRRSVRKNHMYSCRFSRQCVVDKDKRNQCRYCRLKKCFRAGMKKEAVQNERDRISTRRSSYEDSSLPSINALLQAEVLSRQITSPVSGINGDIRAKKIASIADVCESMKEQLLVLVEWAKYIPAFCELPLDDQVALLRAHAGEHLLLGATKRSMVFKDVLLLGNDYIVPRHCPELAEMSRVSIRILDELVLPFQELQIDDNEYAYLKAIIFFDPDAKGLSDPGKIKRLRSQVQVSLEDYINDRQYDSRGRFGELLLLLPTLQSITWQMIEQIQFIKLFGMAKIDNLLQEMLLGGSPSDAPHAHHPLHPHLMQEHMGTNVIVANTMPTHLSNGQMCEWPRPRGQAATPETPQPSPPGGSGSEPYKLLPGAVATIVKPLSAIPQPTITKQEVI
# Sequence of Signal transducer and activator of transcription 3 (Homo sapiens) (P40763 whole entry, looked up): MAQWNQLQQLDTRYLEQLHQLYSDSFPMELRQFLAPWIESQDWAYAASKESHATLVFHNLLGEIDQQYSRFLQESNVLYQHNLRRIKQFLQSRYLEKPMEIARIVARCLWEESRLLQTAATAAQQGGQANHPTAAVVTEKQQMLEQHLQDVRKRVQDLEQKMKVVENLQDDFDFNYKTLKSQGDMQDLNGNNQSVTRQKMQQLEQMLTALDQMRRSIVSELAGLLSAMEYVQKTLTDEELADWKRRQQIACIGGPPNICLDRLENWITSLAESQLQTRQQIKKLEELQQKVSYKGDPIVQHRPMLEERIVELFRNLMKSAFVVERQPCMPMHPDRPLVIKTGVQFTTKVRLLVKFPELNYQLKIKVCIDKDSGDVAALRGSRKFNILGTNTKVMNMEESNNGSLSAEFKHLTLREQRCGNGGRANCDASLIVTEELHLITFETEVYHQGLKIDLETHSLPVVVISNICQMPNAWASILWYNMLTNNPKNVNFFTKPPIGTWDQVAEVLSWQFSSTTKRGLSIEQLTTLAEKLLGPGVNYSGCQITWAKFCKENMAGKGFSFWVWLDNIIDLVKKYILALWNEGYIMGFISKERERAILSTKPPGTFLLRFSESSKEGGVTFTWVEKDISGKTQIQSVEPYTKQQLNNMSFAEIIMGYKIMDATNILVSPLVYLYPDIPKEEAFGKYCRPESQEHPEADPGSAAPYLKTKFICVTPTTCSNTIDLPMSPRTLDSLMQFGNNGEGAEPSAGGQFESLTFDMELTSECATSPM
# Sequence of human Peroxisome Proliferator-activated Receptor alpha (PPARa), PPARA (gene 5465) (Q07869 whole entry, looked up, the tested form may be a part): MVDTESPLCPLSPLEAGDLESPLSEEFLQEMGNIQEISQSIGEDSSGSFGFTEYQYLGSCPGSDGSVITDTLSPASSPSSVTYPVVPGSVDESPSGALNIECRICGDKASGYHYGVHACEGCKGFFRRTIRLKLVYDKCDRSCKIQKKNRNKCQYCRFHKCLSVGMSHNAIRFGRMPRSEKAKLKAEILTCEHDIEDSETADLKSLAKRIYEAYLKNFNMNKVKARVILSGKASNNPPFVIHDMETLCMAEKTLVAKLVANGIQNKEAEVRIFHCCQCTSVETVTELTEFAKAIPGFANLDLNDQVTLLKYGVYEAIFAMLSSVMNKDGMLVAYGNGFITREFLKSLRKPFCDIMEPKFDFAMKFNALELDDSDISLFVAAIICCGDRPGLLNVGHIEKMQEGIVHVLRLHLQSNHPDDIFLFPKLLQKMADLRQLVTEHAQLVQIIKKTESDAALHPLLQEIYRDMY
# Sequence of Hypoxia-inducible factor 1-alpha (Homo sapiens) (Q16665 whole entry, looked up): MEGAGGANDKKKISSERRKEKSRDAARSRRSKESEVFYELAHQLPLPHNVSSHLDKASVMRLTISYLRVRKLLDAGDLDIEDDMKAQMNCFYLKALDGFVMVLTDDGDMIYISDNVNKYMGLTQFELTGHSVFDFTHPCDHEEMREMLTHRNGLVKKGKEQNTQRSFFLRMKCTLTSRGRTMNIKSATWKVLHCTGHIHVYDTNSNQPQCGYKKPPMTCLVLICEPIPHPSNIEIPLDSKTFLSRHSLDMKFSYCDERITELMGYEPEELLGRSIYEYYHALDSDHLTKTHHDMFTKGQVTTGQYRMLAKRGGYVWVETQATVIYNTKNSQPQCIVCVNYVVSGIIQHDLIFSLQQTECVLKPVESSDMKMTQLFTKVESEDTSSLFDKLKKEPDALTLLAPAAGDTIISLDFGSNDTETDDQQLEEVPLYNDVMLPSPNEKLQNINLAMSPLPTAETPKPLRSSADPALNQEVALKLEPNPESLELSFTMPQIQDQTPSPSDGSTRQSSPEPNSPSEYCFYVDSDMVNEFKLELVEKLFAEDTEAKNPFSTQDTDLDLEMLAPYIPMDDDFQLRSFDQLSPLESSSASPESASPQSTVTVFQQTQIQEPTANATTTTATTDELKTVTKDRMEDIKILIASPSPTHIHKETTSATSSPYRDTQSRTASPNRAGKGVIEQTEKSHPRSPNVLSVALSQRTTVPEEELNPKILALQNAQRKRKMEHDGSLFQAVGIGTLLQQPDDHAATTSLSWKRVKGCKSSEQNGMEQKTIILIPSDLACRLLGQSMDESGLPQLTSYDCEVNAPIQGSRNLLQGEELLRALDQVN
# Sequence of Heat shock factor protein 1 (Homo sapiens) (Q00613 whole entry, looked up): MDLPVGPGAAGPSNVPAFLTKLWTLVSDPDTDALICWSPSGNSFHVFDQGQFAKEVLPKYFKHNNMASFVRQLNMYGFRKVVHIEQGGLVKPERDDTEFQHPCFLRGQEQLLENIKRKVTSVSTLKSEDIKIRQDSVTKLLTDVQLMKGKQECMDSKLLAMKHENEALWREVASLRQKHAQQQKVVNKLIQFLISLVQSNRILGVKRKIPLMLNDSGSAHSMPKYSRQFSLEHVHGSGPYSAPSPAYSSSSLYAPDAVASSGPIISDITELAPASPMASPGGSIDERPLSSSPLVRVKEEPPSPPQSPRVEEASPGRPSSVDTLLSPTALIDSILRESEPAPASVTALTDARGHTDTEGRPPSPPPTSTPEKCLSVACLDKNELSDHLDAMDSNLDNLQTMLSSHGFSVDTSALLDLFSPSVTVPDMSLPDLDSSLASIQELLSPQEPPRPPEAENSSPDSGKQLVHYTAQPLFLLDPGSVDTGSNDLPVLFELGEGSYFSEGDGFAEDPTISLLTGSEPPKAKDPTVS
# Sequence of Cellular tumor antigen p53 (Homo sapiens) (P04637 whole entry, looked up): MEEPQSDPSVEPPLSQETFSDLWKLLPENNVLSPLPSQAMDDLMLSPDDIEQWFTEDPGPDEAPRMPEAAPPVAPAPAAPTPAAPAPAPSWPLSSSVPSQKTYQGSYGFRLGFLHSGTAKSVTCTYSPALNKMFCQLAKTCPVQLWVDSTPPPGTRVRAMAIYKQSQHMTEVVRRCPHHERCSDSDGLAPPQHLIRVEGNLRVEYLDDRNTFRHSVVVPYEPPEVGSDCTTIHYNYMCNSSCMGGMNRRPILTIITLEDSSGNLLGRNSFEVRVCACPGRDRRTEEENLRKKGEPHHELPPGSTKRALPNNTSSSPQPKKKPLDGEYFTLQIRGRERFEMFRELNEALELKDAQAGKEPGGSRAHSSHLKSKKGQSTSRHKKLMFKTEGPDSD
# Sequence of Myc proto-oncogene protein (Homo sapiens) (P01106 whole entry, looked up): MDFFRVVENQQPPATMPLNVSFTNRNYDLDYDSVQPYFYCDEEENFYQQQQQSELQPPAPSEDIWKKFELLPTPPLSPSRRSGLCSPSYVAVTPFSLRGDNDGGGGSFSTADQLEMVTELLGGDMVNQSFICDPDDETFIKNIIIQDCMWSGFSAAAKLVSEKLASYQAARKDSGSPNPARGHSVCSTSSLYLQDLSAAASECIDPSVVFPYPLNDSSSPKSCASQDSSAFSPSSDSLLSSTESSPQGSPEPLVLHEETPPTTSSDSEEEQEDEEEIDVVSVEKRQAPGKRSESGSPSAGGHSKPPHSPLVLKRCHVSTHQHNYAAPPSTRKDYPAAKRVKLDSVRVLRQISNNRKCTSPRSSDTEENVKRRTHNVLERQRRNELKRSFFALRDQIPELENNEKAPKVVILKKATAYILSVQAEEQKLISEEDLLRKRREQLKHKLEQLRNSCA
# Sequence of Hepatocyte nuclear factor 3-beta (Homo sapiens) (Q9Y261 whole entry, looked up): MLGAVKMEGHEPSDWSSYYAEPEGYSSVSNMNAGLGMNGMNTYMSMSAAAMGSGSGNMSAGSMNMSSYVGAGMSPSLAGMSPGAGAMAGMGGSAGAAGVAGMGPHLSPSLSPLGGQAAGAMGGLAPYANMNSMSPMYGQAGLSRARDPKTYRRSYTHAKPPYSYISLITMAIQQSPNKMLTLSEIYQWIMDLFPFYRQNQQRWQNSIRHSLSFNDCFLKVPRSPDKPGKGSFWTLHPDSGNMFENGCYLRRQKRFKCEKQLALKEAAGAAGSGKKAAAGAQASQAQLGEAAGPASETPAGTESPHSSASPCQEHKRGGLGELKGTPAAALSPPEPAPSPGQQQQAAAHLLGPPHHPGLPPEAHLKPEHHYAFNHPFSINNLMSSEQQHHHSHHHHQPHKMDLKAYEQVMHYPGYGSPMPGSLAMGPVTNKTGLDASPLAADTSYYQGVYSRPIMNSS
compound,measurement,setting,value
CC(C)(C)C(=O)CCl,outcome,[1],inactive
same,AC50,[2],62.4 µM (active)
same,AC50,[3],157 µM (active)
same,outcome,[4],inactive
same,outcome,[5],inactive
same,outcome,[6],inactive
same,outcome,[7],inactive
same,outcome,[8],inactive
same,outcome,[9],inactive
same,outcome,[10],inactive
same,outcome,[11],inactive
same,outcome,[12],inactive
same,outcome,[13],inactive
same,outcome,[14],inactive
same,outcome,[15],inactive
same,outcome,[16],inactive
same,outcome,[17],inactive
CCC(C)c1cc([N+](=O)[O-])cc([N+](=O)[O-])c1OC(=O)C=C(C)C (centres undefined),outcome,[1],inactive
same,outcome,[2],inactive
same,AC50,[3],25.8 µM (active)
same,AC50,[4],37.1 µM (active)
same,outcome,[18],inactive
same,AC50,[5],80.1 µM (active)
same,outcome,[7],inactive
same,outcome,[8],inactive
same,AC50,[19],3.47 µM (active)
same,outcome,[11],inactive
same,outcome,[12],inactive
same,AC50,[13],13.8 µM (active)
same,AC50,[14],13.9 µM (active)
same,AC50,[15],10.3 µM (active)
same,outcome,[16],inactive
same,AC50,[17],14.3 µM (active)
O=[N+]([O-])C=Cc1ccccc1,AC50,[20],22.7 µM (active)
same,outcome,[1],inactive
same,outcome,[2],inactive
same,AC50,[3],11.4 µM (active)
same,outcome,[18],inactive
same,AC50,[5],33.4 µM (active)
same,AC50,[7],47.5 µM (active)
same,outcome,[8],inactive
same,outcome,[9],inactive
same,outcome,[19],inactive
same,outcome,[11],inactive
same,AC50,[12],27.2 µM (active)
same,AC50,[13],8.76 µM (active)
same,outcome,[16],inactive
same,outcome,[17],inactive
CC1CCC(=O)O1 (centres undefined),outcome,[20],inactive
same,outcome,[1],inactive
same,outcome,[2],inactive
same,outcome,[3],inactive
same,outcome,[4],inactive
same,outcome,[18],inactive
same,outcome,[6],inactive
same,outcome,[7],inactive
same,outcome,[14],inactive
same,outcome,[15],inactive
same,outcome,[17],inactive
